Results filed as inconclusive are left out. Active and inactive are the calls of the source. Unless noted, calls follow the shape of the dose curve; as a rule, active = well fitted curve in the direction sought with a large enough effect; inconclusive = small, poorly fitted or top-dose-only effect, or another doubt; inactive = no such curve, though single readings can be large; an effect the other way counts as inactive or inconclusive.
Legend:
[1] = target: Glutathione peroxidase 1 (Homo sapiens) (UniProt P07203); test: Primary qHTS Assay for Inhibitors of Recombinant Selenoprotein Glutathione Peroxidase 1 (GPX1) (AID 1845191); details: recombinant GPX1, GR-coupled NADPH fluorescence, 15 min; series mostly up to 48.8 µM; also: nearly all actives have a fitted effect of over 65% in size; also: potency is read from the fitted curve at half-maximal effect; as to activity, negative = inhibition: % is scaled to controls: 0 for no effect and ±100 for the full control effect
Sequence of Glutathione peroxidase 1 (Homo sapiens) (P07203 whole entry, looked up): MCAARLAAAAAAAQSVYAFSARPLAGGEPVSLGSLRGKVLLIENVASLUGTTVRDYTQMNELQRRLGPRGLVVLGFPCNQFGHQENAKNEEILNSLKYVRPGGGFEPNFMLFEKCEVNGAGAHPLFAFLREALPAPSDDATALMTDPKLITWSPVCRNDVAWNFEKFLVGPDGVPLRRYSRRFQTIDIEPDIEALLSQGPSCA
How it was run: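 NADPH consumption tracked by fluorescence at 340/450 nm between t=0 and t=15 min, room temperature. Final mix: 10 nM GPX1, 100 nM glutathione reductase, 1 mM GSH, 0.5 mM NADPH, 0.5 mM cumene hydroperoxide, 0.01% BSA; 30 min compound–enzyme preincubation.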

[2] = target: Phospholipid hydroperoxide glutathione peroxidase GPX4 (Homo sapiens) (UniProt P36969); test: Primary qHTS Assay for Inhibitors of Recombinant Selenoprotein Glutathione Peroxidase 4 (GPX4) (AID 1845192); details: recombinant GPX4, GR-coupled NADPH fluorescence, 15 min; series mostly up to 50 µM; also: nearly all actives have a fitted effect of over 65% in size; also: potency is read from the fitted curve at half-maximal effect; as to activity change, negative = inhibition: % is scaled to controls: 0 for no effect and ±100 for the full control effect
Sequence of Phospholipid hydroperoxide glutathione peroxidase GPX4 (Homo sapiens) (P36969 whole entry, looked up): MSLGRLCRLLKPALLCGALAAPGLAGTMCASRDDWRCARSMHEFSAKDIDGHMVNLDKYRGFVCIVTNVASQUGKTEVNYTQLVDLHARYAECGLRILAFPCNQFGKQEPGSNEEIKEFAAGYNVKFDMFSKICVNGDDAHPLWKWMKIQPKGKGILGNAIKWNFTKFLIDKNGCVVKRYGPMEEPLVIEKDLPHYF
How it was run: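 NADPH consumption followed by fluorescence at 340/450 nm, t=0 and after 15 min at room temperature. Reaction started with cumene hydroperoxide (0.5 mM final) after 30 min compound–GPX4 preincubation; final 200 nM GPX4, 100 nM GR, 1 mM GSH, 0.5 mM NADPH.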

[3] = target: Luciferin 4-monooxygenase (Photinus pyralis) (UniProt P08659); test: Primary firefly luciferase (FLuc) qHTS assay for identification of artifact compounds. (AID 1845220); details: purified firefly luciferase, luminescence, 5 min; series mostly up to 54.1 µM; also: nearly all actives have a fitted effect of over 60% in size;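 as to activity change, negative = inhibition: plate controls were DMSO vehicle for no effect and no enzyme for full effect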
How it was run: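 Cell-free, 1536-well qHTS. Buffer pH 7.6 with 0.01% Tween-20 and 0.05% BSA; 10 uM D-luciferin, 10 uM ATP; 10 nM P. pyralis luciferase; luminescence after 5 min.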

[4] = Primary fluorescence-based thiol-reactive (MSTI) qHTS assay for identification of artifact compounds. (AID 1845221); details: MSTI thiol-reactivity probe, 1 h; series mostly up to 53.8 µM; also: nearly all actives have a fitted effect of over 65% in size; also: potency is read from the fitted curve at half-maximal effect;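 as to activity change, negative = thiol reactive: thiol-reactive compounds lower the probe fluorescence signal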
How it was run: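 Compounds were incubated 1 h at room temperature in the dark with the MSTI probe (4 uM) in PBS pH 7.4, 2% DMSO. Signals were normalized between Acetyl-MSTI and MSTI.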

[5] = test system: Nanoluciferase (engineered Oplophorus gracilirostris luciferase); test: Primary Nanoluciferase (NLuc) qHTS assay for identification of artifact compounds. (AID 1845222); details: NLuc-conditioned medium, Nano-Glo luminescence, 5 min; series mostly up to 54.1 µM;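 also: 0% = DMSO and -100% = no enzyme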
How it was run: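 Compounds are pinned into diluted (1:55) conditioned medium of NLuc-expressing S16 cells and held 15 min at room temperature protected from light. Nano-Glo substrate follows, and luminescence is read 5 min later.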

[6] = Primary redox qHTS assay for identification of artifact compounds. (AID 1845223); details: Amplex Red/HRP redox cycling with DTT, fluorescence; series mostly up to 53.8 µM;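 also: 0% = DMSO and 100% = reference compound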
How it was run: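 Redox-cycling detection via DTT (250 uM final) oxidation coupled to Amplex Red (25 uM)/HRP (250 mU/mL) in HBSS. 15 min preincubation plus 30 min after DTT, room temperature. Ex/Em 525/598 nm; 4-parameter Hill fit against DMSO and 10 uM DA3003.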

[7] = qHTS drug screen for cell cycle checkpoint inhibitors in PARPi-resistant BRCA-mutant ovarian cancer cell lines. (AID 1963452; calls by dose curve); details: PEO1/OlaR viability, CellTiter-Glo luminescence, 96 h, stronger effect = lower value
How it was run: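 PEO1, PEO4 and PEO1/OlaR ovarian cancer cells, 600 per well, exposed 96 h at 37C to a dilution series. Viability read by CellTiter-Glo luminescence, normalized to DMSO and empty wells; activity summarized as Z-AUC.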

[8] = measured here: PEO1 parental Z-AUC

COc1cc(/C=C/C(=O)OC[C@H]2O[C@@](CO)(O[C@H]3O[C@H](CO)[C@@H](O)[C@H](O)[C@H]3O)[C@@H](OC(=O)/C=C/c3ccc(O)c(OC)c3)[C@@H]2O)ccc1O
active: Potency [4] 3.54 µM
inactive: Potency [1] | Potency [2] | Potency [3] | Potency [5] | Potency [6]

O=C(CC(c1ccccc1)c1ccccc1)N1CCN(C(c2ccccc2)c2ccccc2)CC1
inactive: Potency [1] | Potency [2] | Potency [3] | Potency [4] | Potency [5] | Potency [6]

O=C(O)Cc1cn(C2OCC(O)C(O)C2O[C@@H]2O[C@H](CO)[C@@H](O)[C@H](O)[C@H]2O)c2ccccc12 (stereo partly drawn)
inactive: Potency [1] | Potency [2] | Potency [3] | Potency [4] | Potency [5] | Potency [6]

O=C(Nc1ccc(-c2ccncc2)cc1)N[C@H](CO)c1ccccc1
inactive: Potency [1] | Potency [2] | Potency [3] | Potency [4] | Potency [5] | Potency [6]

C/C(=C\CCC1(C)C2CCC(C2)C1(C)O)C(=O)O (stereo not drawn)
inactive: Potency [1] | Potency [2] | Potency [3] | Potency [4] | Potency [5] | Potency [6]

O=C(O)CC(=O)OC[C@H]1O[C@@H](Oc2ccc3c(c2)OC[C@H]2c4cc5c(cc4O[C@@H]32)OCO5)[C@H](O)[C@@H](O)[C@@H]1O
inactive: Potency [1] | Potency [2] | Potency [3] | Potency [4] | Potency [5] | Potency [6]

C/C=C1\[C@H](O[C@@H]2O[C@H](CO)[C@@H](O)[C@H](O)[C@H]2O)OC=C(C(=O)OC)[C@H]1CC(=O)O
inactive: Potency [1] | Potency [2] | Potency [3] | Potency [4] | Potency [5] | Potency [6]

C=CC(=O)Nc1cccc(CN2C(=O)N(c3c(Cl)c(OC)cc(OC)c3Cl)Cc3cnc(NCCCCN(CC)CC)nc32)c1
inactive: Potency [1] | Potency [2] | Potency [3] | Potency [4] | Potency [5] | Potency [6]

O=C1NC(Cc2c[nH]c3ccccc23)C(=O)NC1Cc1cnc[nH]1 (stereo not drawn)
inactive: Potency [1] | Potency [2] | Potency [3] | Potency [4] | Potency [5] | Potency [6]

CC(=O)O[C@@H]1C[C@@H](OC(C)=O)C(C)(C)/C=C/[C@H](C)[C@H](OC(C)=O)[C@@]2(O)C[C@H](C)[C@H](OC(=O)c3ccccc3)[C@@H]2/C=C/1C
inactive: Potency [1] | Potency [2] | Potency [3] | Potency [4] | Potency [5] | Potency [6]

CC1=C(C(=O)O)/C(=C\CO[C@@H]2O[C@H](CO)[C@@H](O)[C@H](O)[C@H]2O)C(OC(=O)/C=C/c2ccc(O)cc2)C1 (stereo partly drawn)
inactive: Potency [1] | Potency [2] | Potency [3] | Potency [5] | Potency [6]
active: Potency [4] 4.62 µM

CC12CCC3c4ccc(OC5OC(C(=O)O)C(O)C(O)C5O)cc4CCC3C1CCC2O (stereo not drawn)
inactive: Potency [1] | Potency [2] | Potency [3] | Potency [4] | Potency [5] | Potency [6]

N#C[C@@H]1CCCN1C(=O)CNC12CC3CC(CC(O)(C3)C1)C2
inactive: Potency [1] | Potency [2] | Potency [3] | Potency [4] | Potency [5] | Potency [6]

CC1(C)CCC[C@@]2(C)C1[C@H](OC(=O)/C=C/C=C/C(=O)O)C=C1COC(=O)[C@@]12O (stereo partly drawn)
inactive: Potency [1] | Potency [2] | Potency [3] | Potency [4] | Potency [5] | Potency [6]

COc1cc2occc2c(O[C@@H]2O[C@H](CO)[C@@H](O)[C@H](O)[C@H]2O)c1CCC(=O)O
active: Potency [1] 11.1 µM | Potency [2] 11.1 µM | Potency [4] 5.19 µM
inactive: Potency [3] | Potency [5] | Potency [6]

CC1(C)CC[C@]2(C(=O)O[C@@H]3O[C@H](CO)[C@@H](O)[C@H](O)[C@H]3O)CC[C@]3(C)C(=CCC4[C@@]5(C)CC[C@H](O[C@@H]6O[C@H](C(=O)O)[C@@H](O)[C@H](O)[C@H]6O)C(C)(C)C5CC[C@]43C)C2C1 (stereo partly drawn)
inactive: Potency [1] | Potency [2] | activity change, negative = inhibition [3] 0.101% [at 11.6 µM] | activity change, negative = thiol reactive [4] 258% [at 11.5 µM] | activity, negative = inhibition [5] 3.65% [at 11.6 µM] | redox activity (% of DA3003) [6] 15.1% [at 11.5 µM]

COC(=O)C1=CO[C@@H](O[C@@H]2O[C@H](CO)[C@@H](O)[C@H](O)[C@H]2O)[C@@H]2C(COC(C)=O)=C[C@H](O)[C@H]12
inactive: Potency [1] | Potency [2] | Potency [3] | Potency [4] | Potency [5] | Potency [6]

CC(C)(O)/C=C/CC(C)(O)C1C(O)CC2(C)C3CCC4C(C)(C)C(=O)CCC4(C)C3CCC12C (stereo not drawn)
inactive: Potency [1] | Potency [2] | Potency [3] | Potency [4] | Potency [5] | Potency [6]

COc1ccc(N(C)c2nc(C)nc3ccccc23)cc1
inactive: Potency [1] | Potency [2] | Potency [3] | Potency [4] | Potency [5] | Potency [6]

Oc1ccc2nc(CN3CCC(Cc4ccccc4F)CC3)[nH]c2c1
inactive: Potency [1] | Potency [2] | Potency [3] | Potency [4] | Potency [5] | Potency [6]

C[C@H](N)C(=O)N[C@@H](Cc1ccc(O)cc1)C(=O)N1CCC[C@H]1C(=O)NCC(=O)N[C@@H](CCCCN)C(=O)N[C@@H](Cc1ccccc1)C(N)=O
inactive: activity, negative = inhibition [1] 0.372% [at 9.52 µM] | activity change, negative = inhibition [2] -6.9% [at 9.73 µM] | activity change, negative = inhibition [3] 3.15% [at 11.6 µM] | activity change, negative = thiol reactive [4] -3.19% [at 11.5 µM] | activity, negative = inhibition [5] 4.39% [at 11.6 µM] | redox activity (% of DA3003) [6] -3.11% [at 11.5 µM]

CC1CCC2(OC1)OC1CC3C4CCC5C[C@@H](O[C@@H]6O[C@H](CO[C@@H]7OC[C@@H](O)[C@H](O)[C@H]7O)[C@H](O)[C@H](O)[C@H]6O)CC[C@]5(C)C4CC[C@]3(C)C1C2C (stereo partly drawn)
inactive: Potency [1] | Potency [2] | Potency [3] | Potency [4] | Potency [5] | Potency [6]

O=C(Nc1ccn[nH]1)c1c(F)cccc1F
inactive: Potency [1] | Potency [2] | Potency [3] | Potency [4] | Potency [5] | Potency [6]

CCOC(=O)c1sc(NC(=O)[C@H](C(C)C)n2c(=O)[nH]c3ccccc3c2=O)nc1C
inactive: Potency [1] | Potency [2] | Potency [3] | Potency [4] | Potency [5] | Potency [6]

CCN(CC)CCN(Cc1ccc(-c2ccc(C(F)(F)F)cc2)cc1)C(=O)Cn1c(SCc2ccc(F)cc2)nc(=O)c2c1CCC2
inactive: Potency [1] | Potency [2] | Potency [3] | Potency [4] | Potency [5] | Potency [6]

CC1=C(CCC(C)CC(=O)O)[C@@]2(C)CCCC(C)(C)C2CC1=O (stereo partly drawn)
inactive: Potency [1] | Potency [2] | Potency [3] | Potency [4] | Potency [5] | Potency [6]

C[C@@H]1CC[C@]2(C(=O)O)CC[C@]3(C)C(=CCC4[C@@]5(C)CC[C@H](O)C(C)(C)C5C(O)C[C@]43C)[C@@H]2[C@]1(C)O (stereo partly drawn)
inactive: Potency [1] | Potency [2] | Potency [3] | Potency [5] | Potency [6]
active: Potency [4] 13 µM

CC[C@@H](O)C[C@@H]1C(C)=C[C@@H]2CCCC[C@@H]2[C@@]1(C)C(=O)O
inactive: Potency [1] | Potency [2] | Potency [3] | Potency [4] | Potency [5] | Potency [6]

CCOC(=O)Nc1cc(-c2ccc(C)c(NS(C)(=O)=O)c2)nn2c(C)nnc12
inactive: Potency [1] | Potency [2] | Potency [3] | Potency [4] | Potency [5] | Potency [6]

O=C(NOCC(O)CO)c1ccc(F)c(F)c1Nc1ccc(I)cc1F (stereo not drawn)
-0.907: Z-AUC ([7]; measured here: PEO4 Z-AUC)
inactive: Potency [1] | Potency [2] | Potency [3] | Potency [4] | Potency [5] | Potency [6] | Z-AUC [7] -1.69
-1.32: Z-AUC [7, 8]

C/C1=C\C[C@]2(C)C(=O)C(O)=C([C@H](C)CO)[C@H]2C/C=C(\C)[C@@H](O)CC/C(C)=C/CC1
inactive: Potency [1] | Potency [2] | Potency [3] | Potency [4] | Potency [5] | Potency [6]

O=C(O[C@H]1[C@@H]2C[C@@H]3OC[C@](O)([C@@H]1Cl)[C@H]2C(O[C@@H]1O[C@H](CO)[C@@H](O)[C@H](O)[C@H]1O)O3)c1ccc(O)c(O)c1 (stereo partly drawn)
inactive: Potency [1] | Potency [2] | Potency [3] | Potency [5] | Potency [6]
active: Potency [4] 1.46 µM

C[C@@H]1CC[C@@]2(OC1)O[C@H]1C[C@H]3[C@@H]4CC=C5C[C@@H](O)CC[C@]5(C)[C@H]4CC[C@]3(C)[C@H]1[C@@H]2C
inactive: Potency [1] | Potency [2] | Potency [3] | Potency [4] | Potency [5] | Potency [6]

C[C@@H]1C(=O)O[C@H]2C[C@]34[C@H]5C[C@@H](C(C)(C)C)[C@]36[C@@H](OC(=O)[C@H]6O)O[C@]4(C(=O)O5)[C@]21O
inactive: Potency [1] | Potency [2] | Potency [3] | Potency [4] | Potency [5] | Potency [6]

COc1cc(O)c2c(c1)C1=C[C@H](O)[C@@H](O)C[C@]1(C)OC2=O
inactive: Potency [1] | Potency [2] | Potency [3] | Potency [4] | Potency [5] | Potency [6]

CC[C@H](NC(=O)[C@H](CS(=O)(=O)CC1CC1)N[C@@H](c1ccc(F)cc1)C(F)(F)F)C(=O)C(=O)NC1CC1
inactive: Potency [1] | Potency [2] | Potency [3] | Potency [4] | Potency [5] | Potency [6] | Z-AUC [7] 0.263
1.51: Z-AUC ([7]; measured here: PEO4 Z-AUC)
1.63: Z-AUC [7, 8]

C=C(C(=O)OC)C1C(O)CC2(C)C(=O)CCC(O)(CO)C2C1O (stereo not drawn)
inactive: Potency [1] | Potency [2] | Potency [3] | Potency [4] | Potency [5] | Potency [6]

— PubChem BioAssay (NCATS)
